Records with an inconclusive call do not appear. Active and inactive are the calls of the source. Rule for the calls: active = hit-call score of the fitted dose curve at least 0.9, where 1 is the maximum; inconclusive = response in the unintended direction; inactive = score below 0.9.
What follows are compounds tested against Beta-2 adrenergic receptor (Homo sapiens) (UniProt P07550) (assay: NVS_GPCR_hAdrb2: NovaScreen (NVS) G Protein-Coupled Receptor Assay for human Adrenergic, Beta 2 Receptor (Adrb2) (AID 2283261)).
Sequence of Beta-2 adrenergic receptor (Homo sapiens) (P07550 whole entry, looked up): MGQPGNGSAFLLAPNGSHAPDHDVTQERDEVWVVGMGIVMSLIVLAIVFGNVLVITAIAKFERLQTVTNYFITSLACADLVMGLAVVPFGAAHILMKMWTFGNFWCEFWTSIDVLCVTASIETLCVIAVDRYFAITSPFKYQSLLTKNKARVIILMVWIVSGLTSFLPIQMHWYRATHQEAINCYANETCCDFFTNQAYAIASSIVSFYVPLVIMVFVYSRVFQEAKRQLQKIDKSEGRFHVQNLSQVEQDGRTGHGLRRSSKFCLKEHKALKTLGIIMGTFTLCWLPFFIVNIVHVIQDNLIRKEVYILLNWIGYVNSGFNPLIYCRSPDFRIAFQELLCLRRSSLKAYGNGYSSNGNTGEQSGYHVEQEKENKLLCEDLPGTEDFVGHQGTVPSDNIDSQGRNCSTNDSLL
Outline: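 Compounds screened in duplicate at 25 uM, then actives in concentration series. Human beta-2 receptor from CHO material, cell-free; radioligand displacement after 1 h measured by filtration and scintillation against DMSO baseline.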

| Compound | outcome |
| --- | --- |
| CN=C=S | inactive |
| COC(=O)NS(=O)(=O)c1ccc(N)cc1 | inactive |
| Nc1c(Cl)c(Cl)nc(C(=O)O)c1Cl | inactive |

The compounds below were run against D(1A) dopamine receptor (Homo sapiens) (UniProt P21728) (assay: NVS_GPCR_hDRD1: NovaScreen (NVS) G Protein-Coupled Receptor Assay for human Dopamine Receptor D1 (DRD1) (AID 2283269)).
Sequence of D(1A) dopamine receptor (Homo sapiens) (P21728 whole entry, looked up): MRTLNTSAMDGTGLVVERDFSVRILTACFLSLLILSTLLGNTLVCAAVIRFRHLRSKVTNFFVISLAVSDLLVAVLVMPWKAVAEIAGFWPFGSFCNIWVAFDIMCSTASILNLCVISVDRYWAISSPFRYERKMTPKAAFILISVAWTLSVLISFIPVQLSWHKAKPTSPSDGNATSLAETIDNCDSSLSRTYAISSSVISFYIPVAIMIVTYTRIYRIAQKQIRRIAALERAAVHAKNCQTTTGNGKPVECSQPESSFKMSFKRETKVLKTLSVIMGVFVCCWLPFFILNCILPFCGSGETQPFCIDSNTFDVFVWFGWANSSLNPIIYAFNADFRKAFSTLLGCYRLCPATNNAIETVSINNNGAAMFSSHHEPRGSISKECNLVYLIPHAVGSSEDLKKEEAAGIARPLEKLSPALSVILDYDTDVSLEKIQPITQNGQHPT
Outline: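 HEK293-derived receptor preparation; radioligand competitive displacement; 1 h; filtration + scintillation counting. DMSO = negative control/baseline. Primary: 25 uM, duplicate; secondary: concentration–response for actives.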

| Compound | outcome |
| --- | --- |
| CCOP(=O)(OCC)Oc1nc(Cl)c(Cl)cc1Cl | inactive |
| CCOc1cc(C(C)(C)C)ccc1C1COC(c2c(F)cccc2F)=N1 (configuration not stated) | inactive |
| Cc1ccc(N=CN(C)C=Nc2ccc(C)cc2C)c(C)c1 | inactive |

These compounds were tested against Muscarinic acetylcholine receptor M1 (Homo sapiens) (UniProt P11229) (assay: NVS_GPCR_hM1: NovaScreen (NVS) G Protein-Coupled Receptor Assay for human Muscarinic, M1 Receptor (AID 2283270)).
Sequence of Muscarinic acetylcholine receptor M1 (Homo sapiens) (P11229 whole entry, looked up): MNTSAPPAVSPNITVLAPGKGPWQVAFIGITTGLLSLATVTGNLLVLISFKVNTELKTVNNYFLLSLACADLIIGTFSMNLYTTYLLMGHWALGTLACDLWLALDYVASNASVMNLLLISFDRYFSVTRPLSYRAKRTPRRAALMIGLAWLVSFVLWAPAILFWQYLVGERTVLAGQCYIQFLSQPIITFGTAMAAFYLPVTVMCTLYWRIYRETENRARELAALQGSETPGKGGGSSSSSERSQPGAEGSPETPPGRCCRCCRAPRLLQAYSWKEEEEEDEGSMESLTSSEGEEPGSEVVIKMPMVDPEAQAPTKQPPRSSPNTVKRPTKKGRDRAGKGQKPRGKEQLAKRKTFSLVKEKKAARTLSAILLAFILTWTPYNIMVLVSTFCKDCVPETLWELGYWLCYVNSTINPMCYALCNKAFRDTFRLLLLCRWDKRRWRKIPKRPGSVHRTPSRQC
Outline: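 Actives from a duplicate 25 uM single-point screen were retested in concentration series. Binding measured as displacement of a radioligand from CHO-derived receptor preparation, 1 h incubation, filtration and scintillation counting, analysed as signal loss against DMSO.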

| Compound | outcome | AC50 |
| --- | --- | --- |
| O=c1n(Cl)c(=O)n(Cl)c(=O)n1Cl | inactive |  |
| COC(=O)NS(=O)(=O)c1ccc(N)cc1 | inactive |  |
| CCCCC(C#N)(Cn1cncn1)c1ccc(Cl)cc1 (configuration not stated) |  | 5.56 µM (active) |

The compounds below were run against human Leukotriene B4 Receptor 1 (LTB4-BLT1), LTB4R (gene 1241) (UniProt Q15722) (assay: NVS_GPCR_hLTB4_BLT1: NovaScreen (NVS) G Protein-Coupled Receptor Assay for human Leukotriene B4 Receptor 1 (LTB4-BLT1) (AID 2283271)).
Sequence of human Leukotriene B4 Receptor 1 (LTB4-BLT1), LTB4R (gene 1241) (Q15722 whole entry, looked up): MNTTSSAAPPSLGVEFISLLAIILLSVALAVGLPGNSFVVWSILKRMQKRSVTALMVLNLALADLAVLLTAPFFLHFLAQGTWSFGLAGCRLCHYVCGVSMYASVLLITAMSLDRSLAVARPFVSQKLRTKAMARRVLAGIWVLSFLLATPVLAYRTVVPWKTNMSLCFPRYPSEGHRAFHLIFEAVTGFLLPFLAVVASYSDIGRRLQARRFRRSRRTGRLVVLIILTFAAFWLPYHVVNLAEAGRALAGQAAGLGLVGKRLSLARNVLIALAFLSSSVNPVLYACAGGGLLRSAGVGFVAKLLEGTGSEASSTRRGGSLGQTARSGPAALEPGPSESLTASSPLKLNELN
Procedure: (§1) NVS_GPCR_hLTB4_BLT1 is a biochemical, single-readout assay that uses extracted gene-proteins from Human neutrophils in a cell-free assay. Measurements were taken 1 hour after chemical dosing in a 48-well plate.NVS_GPCR_hLTB4_BLT1 is one of one assay component(s) measured or calculated from the NVS_GPCR_hLTB4_BLT1 assay. It is designed to make measurements of radioligand binding, a form of binding reporter, as detected with scintillation counting signals by Filter-based radiodetection technology.Data from the assay component NVS_GPCR_hLTB4_BLT1 was analyzed into 1 assay endpoint. This assay endpoint, NVS_GPCR_hLTB4_BLT1, was analyzed in the positive analysis fitting direction relative to DMSO as the negative control and baseline of activity. Using a type of binding reporter, loss-of-signal activity can be used to understand changes in the binding as they relate to the gene LTB4R. Furthermore, this assay endpoint can be referred to as a primary readout, because the performed assay has only produced 1 assay endpoint. To generalize the intended target to other relatable targets, this assay endpoint is annotated to the gpcr intended target family, where the subfamily is rhodopsin-like receptor.
(§2) Binding assays used specific radioligands (tritiated, iodinated) with non-radioactive competitive displacement ligands in agonist or antagonist protocols (as indicated) and various reference compounds and inhibitors to titrate specific binding to receptors and transporters. Most enzyme assays (CYPs, kinases, phosphatases, proteases, HDACs) used recombinant protein and specific substrates (fluorescence mostly, some colorimetric and radioactive) and inhibitors, followed by a biochemical separation of substrate and product. All assays for the biochemical HTS were initially run in duplicate at a single concentration (10 uM for CYP450 assays and 25 uM for all others). Assay-chemical combinations meeting a pre-defined threshold (e.g., 30% inhibition and other criteria defined below) were then run in singleton concentration-response format with maximum concentration of 20 uM for CYPs and 50 uM for all others. Each assay was run with positive and negative controls, and concurrent controls on every plate. The follow-up (secondary) screen tested active chemical-pairs in concentration series, as well as a few additional assays not tested in the primary screen, some selected negative inactives, and several cases re-run in the concentration series for confirmatory purposes.

| Compound | outcome | AC50 |
| --- | --- | --- |
| COc1cc(OC)nc(NC(=O)NS(=O)(=O)c2ncccc2OCC(F)(F)F)n1 | inactive |  |
| COC(=O)N(C(=O)N1CO[C@@]2(C(=O)OC)Cc3cc(Cl)ccc3C2=N1)c1ccc(OC(F)(F)F)cc1 | inactive |  |
| CC(C)(C)C(=O)C(Oc1ccc(Cl)cc1)n1cncn1 (configuration not stated) |  | 11.8 µM (active) |
| CCCCOCN(C(=O)CCl)c1c(CC)cccc1CC | inactive |  |

What follows are compounds tested against Muscarinic acetylcholine receptor M3 (Homo sapiens) (UniProt P20309) (assay: NVS_GPCR_hM3: NovaScreen (NVS) G Protein-Coupled Receptor Assay for human Muscarinic, M3 Receptor (AID 2283272)).
Sequence of Muscarinic acetylcholine receptor M3 (Homo sapiens) (P20309 whole entry, looked up): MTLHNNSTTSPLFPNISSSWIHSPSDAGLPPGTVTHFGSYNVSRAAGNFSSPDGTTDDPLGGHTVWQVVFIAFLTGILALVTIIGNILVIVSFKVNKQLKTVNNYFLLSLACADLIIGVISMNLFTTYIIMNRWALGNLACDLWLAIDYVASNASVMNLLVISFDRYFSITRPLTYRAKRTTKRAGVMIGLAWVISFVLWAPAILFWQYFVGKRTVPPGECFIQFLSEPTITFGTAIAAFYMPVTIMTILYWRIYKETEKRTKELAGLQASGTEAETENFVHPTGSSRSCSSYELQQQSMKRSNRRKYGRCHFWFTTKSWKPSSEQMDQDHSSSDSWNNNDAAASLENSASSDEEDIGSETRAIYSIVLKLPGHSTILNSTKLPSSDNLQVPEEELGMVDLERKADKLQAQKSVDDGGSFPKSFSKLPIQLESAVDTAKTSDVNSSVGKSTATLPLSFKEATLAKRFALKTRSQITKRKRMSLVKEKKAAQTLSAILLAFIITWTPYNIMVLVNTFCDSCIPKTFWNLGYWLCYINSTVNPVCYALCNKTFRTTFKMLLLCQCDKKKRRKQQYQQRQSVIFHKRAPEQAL
Procedure: as §1, with “NVS_GPCR_hM3” for “NVS_GPCR_hLTB4_BLT1”, “CHO” for “Human neutrophils”, “96-well plate.NVS_GPCR_hM3” for “48-well plate.NVS_GPCR_hLTB4_BLT1”, “NVS_GPCR_hM3,” for “NVS_GPCR_hLTB4_BLT1,”, “CHRM3.” for “LTB4R.”
as §2, with “Assay-chemical combinations meeting a pre-defined threshold (e.g., 30% inhibition and other criteria defined below) were then run in singleton concentration-response format with maximum concentration of 20 uM for CYPs and 50 uM for all others.” left out

| Compound | AC50 | outcome |
| --- | --- | --- |
| CCSC(=O)N1CCCCCC1 | 8.57 µM (active) |  |
| CC(C)(C)C(=O)C(Oc1ccc(Cl)cc1)n1cncn1 (configuration not stated) |  | inactive |
| Cc1cc(C)nc(Nc2ccccc2)n1 | 12.4 µM (active) |  |
| CCCCC(C#N)(Cn1cncn1)c1ccc(Cl)cc1 (configuration not stated) | 8.08 µM (active) |  |
